The entries come from a sample that favours hits as a whole.
GIRK2 act – activators of NPY4-receptor-primed GIRK2 channels, summary, cell-based, HEK293, thallium flux; HEK293 GIRK2/NPY4 cells, thallium flux fluorescence; G protein-activated inward rectifier potassium channel 2 (Homo sapiens), P48051; 34,000 tested, under 10 active; activation (% efficacy), % for hits at 37.5 µM;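 active means primary screen hit, no activity in plain HEK293 cells, and in GIRK2-only cells above 5% efficacy rising with concentration; inactive means the rest, including fluorescent compounds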;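 further: efficacy is normalized control-subtracted fluorescence 15 s after thallium addition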
Target sequence (P48051 whole entry, looked up): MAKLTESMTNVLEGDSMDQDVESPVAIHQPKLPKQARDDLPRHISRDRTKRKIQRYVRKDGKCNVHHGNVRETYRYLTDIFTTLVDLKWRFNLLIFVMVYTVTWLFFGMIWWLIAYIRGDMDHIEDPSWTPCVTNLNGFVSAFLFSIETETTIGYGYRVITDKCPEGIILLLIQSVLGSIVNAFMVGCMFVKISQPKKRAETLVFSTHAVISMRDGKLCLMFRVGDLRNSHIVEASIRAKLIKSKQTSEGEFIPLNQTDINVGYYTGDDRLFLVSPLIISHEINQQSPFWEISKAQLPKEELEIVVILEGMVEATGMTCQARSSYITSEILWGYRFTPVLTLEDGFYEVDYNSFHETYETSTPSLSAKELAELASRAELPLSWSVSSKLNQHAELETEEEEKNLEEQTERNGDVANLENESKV
GluA2 TARP mod – modulators of GluA2-stargazin AMPA receptor complexes, primary screen, cell-based, membrane potential dye | HEK293 GluA2+stargazin, membrane potential dye (FDSS), glutamate EC50; hits were called plate by plate, in both directions | calls only at 30 µM | hit rate 3.5% among 40,000 | AID 1259245, 2017;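 active means any of four per-well response measures lying three or more SD from its plate-wide compound average, in either direction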
Calls only; i = inactive; nt = no result shown; + = active, no number; ! = repeats disagree.

SMILES | GIRK2 act | GluA2 TARP mod
O=C(NCc1nc2ccccc2[nH]1)c1csc(-c2cnccn2)n1 | i | i
CCCCN1CC(c2nc3ccccc3n2Cc2c(F)cccc2Cl)CC1=O (stereo not given) | nt | +
CC(C)S(=O)(=O)c1ccc(C(=O)Nc2nc3c(s2)CSc2ccccc2-3)cc1 | i | i
COc1cccc(/C=C2\Oc3cc(OCC(=O)OC(C)C)ccc3C2=O)c1 | nt | i
CCOc1nn(CC)cc1-c1nnc(SCC(=O)Nc2ccc(Cl)cc2)n1C | i | i
CCOC(=O)Cc1csc(NC(=O)CCN2C(=O)c3ccccc3S2(=O)=O)n1 | i | i
CSc1ccccc1NC(=O)C(=O)NCC(c1ccc(F)cc1)N1CCOCC1 (stereo not given) | i | i
O=S(=O)(c1cccc(Cl)c1)N1CCN(c2ccc3nnc(-c4ccco4)n3n2)CC1 | i | i
COCCCNC(=O)C(=O)Nc1ccc([N+](=O)[O-])cc1 | nt | +
CCOC(=O)Cn1c(=O)c2c(nc3n(-c4ccccc4CC)c(C)c(C)n23)n(C)c1=O | nt | i
Cn1c(=O)[nH]c(=O)c2c1nc(N1CCN(CC(N)=O)CC1)n2Cc1cccc(Cl)c1 | nt | i
Cc1cccc(-c2nnc(NC(=O)C3CCCN3S(C)(=O)=O)o2)c1 (stereo not given) | i | nt
CCN1CCCc2cc(CCNC(=O)C(=O)Nc3cccc(Cl)c3C)ccc21 | nt | i
O=C(NCc1ccsc1)c1ccc2c(c1)OCO2 | i | i
O=C(NCc1cccs1)C(=O)NCC1(O)CCCC1 | i | i
COc1cccc(OCC(=O)Nc2ccc(N3CCCC3=O)c(C)c2)c1 | i | i
COc1cccc(N2C(=O)c3cccc4c(N5CCCCCC5)ccc(c34)C2=O)c1 | nt | i
Cn1nc(CNC(=O)c2cc3ccccc3o2)c2ccccc2c1=O | i | i
O=C(CC1Sc2ccccc2NC1=O)Nc1ccc(Cl)c(Cl)c1 (stereo not given) | i | i
COc1ccc(NC(=O)Cn2c(=O)n(C(C)C)c(=O)c3nscc32)cc1OC | i | i
COc1ccc(CCNC(=O)Nc2ccc3c(c2)N(C(=O)c2ccccc2)CCC3)cc1 | i | nt
CC(C)(C)c1ccc(S(=O)(=O)Nc2ccc3c(c2)N(C(=O)C2CC2)CC3)cc1 | i | +
CCNC(=O)C1Cc2ccccc2N1C(=O)c1ccc([N+](=O)[O-])o1 (stereo not given) | i | i
COCCNC(=O)C(=O)Nc1c2c(nn1-c1ccc(Cl)cc1)CS(=O)(=O)C2 | nt | +
COc1ccc(OC)c(NC(=O)c2ccc(N3C(=O)c4ccccc4C3=O)cc2)c1 | nt | i
SMILES | GIRK2 act | GluA2 TARP mod
Cc1ccc(C)c2sc(N3CCN(C(=O)c4cccc(S(=O)(=O)C(C)C)c4)CC3)nc12 | i | i
C=CCN1CC(c2nc3ccccc3n2Cc2ccc(C(C)C)cc2)CC1=O (stereo not given) | nt | i
CC(C)c1ccc(S(=O)(=O)NCC2CCN(C3CCCC3)CC2)cc1 | nt | +
Cc1nn(-c2nc3ccccc3[nH]2)c(=O)c2ccccc12 | nt | +
Cc1cc(C(=O)Nc2cccc(N3CCCC3=O)c2)ccc1[N+](=O)[O-] | i | +
COc1ccc(S(=O)(=O)N2CCN(c3ccc4nnc(-c5ccco5)n4n3)CC2)cc1 | i | +
CCOC(=O)c1csc(NC(=O)c2ccc(=O)n(Cc3cccc(F)c3)n2)n1 | i | +
Cn1c(=O)[nH]c(=O)c2c1nc(N1CCN(CC(N)=O)CC1)n2Cc1ccccc1 | nt | +
COc1ccc(CCS(=O)(=O)NCC2CCN(c3ncccn3)CC2)cc1 | i | i
Cc1cc(NC(=O)C2CCCN(S(=O)(=O)c3cccs3)C2)n(C(C)C)n1 (stereo not given) | i | i
COCCn1c(=O)c2c(nc(-n3nc(C)cc3C)n2Cc2ccc(F)cc2)n(C)c1=O | i | +
Cc1ccc(-n2nnc3c(N4CCN(C(=O)C(C)C)CC4)ncnc32)cc1 | nt | i
CCn1c(SCc2nc(-c3ccc(OC)c(OC)c3)no2)nc2ccccc2c1=O | nt | +
C=CCN1C(=O)SC(CC(=O)Nc2ccc(C(=O)OC)cc2)C1=O (stereo not given) | i | i
CCC(=O)OCCN1C(=O)c2cccc3c(N4CCCCC4)ccc(c23)C1=O | nt | +
O=C(NCC1CCN(c2ccccn2)CC1)C(=O)Nc1ccc(F)c(Cl)c1 | i | i
CCOC(=O)c1ccccc1NC(=O)CN1CC(c2nc(-c3cccc(C(F)(F)F)c3)no2)C1 | i | nt
COC(=O)c1ccccc1NC(=O)CC1Nc2cccc3cccc(c23)NC1=O (stereo not given) | nt | i
COc1nn(C)cc1C(=O)Nc1ccc2c(c1)N(C(=O)C1CC1)CC2 | i | +
O=C(Nc1cccc(C(F)(F)F)c1)c1cc(-c2ccccc2)nc2ccccc12 | nt | i
CCOc1ccc(CC(=O)Nc2ccc3c(c2)CCCN3S(=O)(=O)c2ccc(C)cc2)cc1 | nt | +
Cn1c(=O)c2c(SCC(=O)NC(C)(C)C)ccnc2n(C)c1=O | i | i
O=C(NCc1cccc2ccccc12)N(CCc1ccccc1)Cc1ccccn1 | i | +
Cc1ccc(OCC(=O)Nc2ccc3c(c2)CCCN3S(=O)(=O)c2ccc(C)cc2)cc1 | nt | i
COc1cccc(C(=O)N(Cc2ccncc2)c2nc3c(F)cccc3s2)c1OC | i | i
CN(C)CCCNc1nc2ccc([N+](=O)[O-])cc2s1 | i | +
O=C(/C=C/c1ccccc1)Nc1ccc2c(c1)N(C(=O)c1ccccc1)CCC2 | i | +
Cc1cc(C)c(NC(=O)Cn2c(=O)n(C3CC3)c(=O)c3nscc32)c(C)c1 | i | i
COC(=O)C1CCN(C(=O)Cc2cc(-c3ccc(OC)cc3)on2)CC1 | i | i
